Reference: PubChem BioAssay (NCATS)
Values joined by “and” are separate entries in the source; they are usually repeats but may differ in a detail not shown here. Equal entries are not always repeated. Inconclusive results are not listed. Where a call stands in place of a potency, no number is given. More than one record can exist for a structure, and the calls need not agree. Active and inactive are the calls of the source. Calls come from the whole dose curve; as a rule, active = well fitted curve in the direction sought with a large enough effect; inconclusive = small, poorly fitted or top-dose-only effect, or another doubt; inactive = no such curve, though single readings can be large; an effect the other way counts as inactive or inconclusive.

Key:
[1] = molecular target: Tyrosine-protein kinase Yes (Homo sapiens) (UniProt P07947); experiment: qHTS for small molecule inhibitors of Yes1 kinase: Primary Screen (AID 686947); note: nearly all actives have a fitted effect of over 60% in size; note: potency is the fitted concentration of half-maximal effect
Procedure, shortened: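 In this qHTS format, inhibition is expressed relative to DMSO controls with enzyme (maximum) and without enzyme (minimum). The 60 min room-temperature reaction uses 0.1 mM ATP, with ADP detected by luminescence.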

[2] = qHTS for small molecule inhibitors of Yes1 kinase: Counter Assay (AID 686950);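 note: no kinase present so only ADP-Glo detection of a fixed ADP amount is tested; luminescence from ADP-Glo reporting ADP in a fixed ATP and ADP mixture; series mostly up to about 77 µM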
Procedure, shortened: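 Measuring interference with ADP-Glo, the assay ran 60 min at room temperature on an ATP/ADP mix lacking enzyme. Values were normalized to ATP-plus-ADP (maximum) and ATP-only (minimum) DMSO controls.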

Chain of Tyrosine-protein kinase Yes (Homo sapiens) (P07947 whole entry, looked up): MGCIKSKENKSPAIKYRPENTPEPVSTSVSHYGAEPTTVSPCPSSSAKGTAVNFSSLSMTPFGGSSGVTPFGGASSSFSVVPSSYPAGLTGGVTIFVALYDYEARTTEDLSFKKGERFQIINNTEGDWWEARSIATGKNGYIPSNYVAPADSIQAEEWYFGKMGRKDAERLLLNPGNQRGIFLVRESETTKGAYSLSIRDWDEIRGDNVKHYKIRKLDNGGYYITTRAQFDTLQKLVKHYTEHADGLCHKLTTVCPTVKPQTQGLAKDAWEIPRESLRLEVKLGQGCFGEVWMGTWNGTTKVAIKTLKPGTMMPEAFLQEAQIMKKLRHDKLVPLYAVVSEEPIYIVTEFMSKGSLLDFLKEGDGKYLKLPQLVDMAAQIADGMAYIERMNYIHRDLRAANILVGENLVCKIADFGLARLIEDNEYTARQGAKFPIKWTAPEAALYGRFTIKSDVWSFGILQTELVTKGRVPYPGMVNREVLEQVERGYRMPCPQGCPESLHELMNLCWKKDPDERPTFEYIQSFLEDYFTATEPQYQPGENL

SMILES | Potency [1] | outcome [2]
Fc1ccc(-c2ncn(C3CCNCC3)c2-c2ccnc(Oc3ccc(F)c(F)c3)n2)cc1 | inactive | inactive
CS(=O)(=O)Nc1cccc(-c2ccc3c(NC(=O)C4CC4)n[nH]c3c2)c1 | 11.6 µM (active) | inactive
CS(=O)(=O)Nc1ccc(-c2ccc3c(NC(=O)C4CC4)n[nH]c3c2)cc1 | 20.7 µM (active) | inactive
Nc1nccc(-c2c(-c3ccc(F)cc3)ncn2C2CCC(O)CC2)n1 (configuration not stated) | 0.733 µM (active) | inactive
Cc1nnc(-c2cccc(-c3ccc(C(=O)NCC4CC4)cc3)c2)o1 | inactive | inactive
Fc1ccc(-c2nn3ncccc3c2-c2ccnc(Nc3ccc4c(c3)OCCO4)n2)cc1 | 0.0654 µM (active) | inactive
CN1CCC(n2cnc(-c3ccc(F)cc3)c2-c2ccnc(Nc3ccccc3)n2)CC1 | 1.16 µM (active) | inactive
O=C(Nc1ccc(Oc2ccc3nc(NC(=O)c4ccco4)[nH]c3c2)cc1)Nc1cc(C(F)(F)F)ccc1F | 4.12 µM (active) | inactive
COC(=O)Nc1nc2ccc(Oc3cccc(NC(=O)Nc4cc(C(F)(F)F)ccc4F)c3)cc2[nH]1 | 11.6 µM (active) | inactive
Cc1cc(O)cc(C)c1C=Cc1cncc(C(=O)OC(C)(C)C)c1 | 0.733 µM (active) | inactive
Cc1cc(-c2ccccn2)cc(C)c1C=Cc1cncc(-c2nn[nH]n2)c1 | 2.07 µM (active) | inactive
COc1cc(N2CCN(C(C)C)CC2)ccc1Nc1nc(Nc2ccc(F)cc2C(=O)NCC(O)CO)c2cc[nH]c2n1 (configuration not stated) | inactive | inactive
O=S1CCN(Cc2ccc(-c3ccc4ncnc(Nc5ccc(OCc6cccc(F)c6)c(Cl)c5)c4c3)o2)CC1 | 2.07 µM (active) | inactive
NCc1ccc(-c2nc(-c3ccc(Cl)c(O)c3)c(-c3ccncc3)[nH]2)cc1 | 0.328 µM (active) | inactive
Cc1cc(Cl)cc2c(N=Nc3ccc(S(N)(=O)=O)cc3)c(O)[nH]c12 | 10.4 µM (active) | inactive
COc1ccc2cc(-c3c(-c4ccncc4)nc(-c4ccc(S(C)=O)cc4C)n3C)ccc2c1 (configuration not stated) | 1.64 µM (active) | inactive
Cc1ccc(O)cc1Nc1ccnc2ccc(S(C)(=O)=O)cc12 | 0.0021 µM (active) | inactive
c1ccc(-c2[nH]ncc2-c2ccnc(-c3ccc(OCCN4CCOCC4)cc3)c2)nc1 | 7.33 µM (active) | inactive
N#Cc1cccc(Nc2ncc(-c3ccccc3)o2)c1 | 26 µM (active) | inactive
CCOc1ccc2c(-c3ccnc(Nc4cccc(C(F)(F)F)c4)n3)cnn2n1 | inactive | inactive

SMILES | Potency [1] | outcome [2]
CN1CCN(C(=O)c2ccc(NC(=O)Nc3ccc(N(C)c4ccnc(Nc5ccc(CS(C)(=O)=O)cc5)n4)cc3)cc2)CC1 | 14.6 µM (active) | inactive
COC(=O)c1sc(-n2cnc3cc(OC)c(OC)cc32)cc1OCc1ccccc1C(F)(F)F | 0.654 µM (active) | inactive
CS(=O)(=O)c1ccc(Oc2nccc(-c3c(-c4ccc(F)cc4)ncn3C3CCNCC3)n2)cc1 | inactive | inactive
CN1CCC(n2cnc(-c3ccc(F)cc3)c2-c2ccnc(N)n2)CC1 | 18.4 µM (active) | inactive
Clc1ccc(-c2nn3ncccc3c2-c2ccnc(Nc3ccccc3)n2)cc1 | 0.292 µM (active) | inactive
COC(=O)Nc1nc2ccc(Oc3ccc(NC(=O)Nc4cccc(C(=O)O)c4)cc3)cc2[nH]1 | inactive | inactive
CCn1c(-c2nonc2N)nc2c(C#CC(C)(C)O)nc(CN3CCCC3)cc21 | 23.2 µM (active) | inactive
Cc1nn(C)c2cc(N(C)c3ccnc(Nc4cccc(S(N)(=O)=O)c4)n3)ccc12 | 1.16 µM (active) | inactive
NS(=O)(=O)c1ccc(N=Nc2c(O)[nH]c3ccc(C(=O)NCCc4cnc[nH]4)cc23)cc1 | 2.6 µM (active) | inactive
COC(=O)c1ccc2c(c1)/C(=C/c1cc(Br)c(O)c(Br)c1)C(=O)N2 | 0.733 µM (active) | inactive
CNC(=O)c1ncccc1Nc1nc(Nc2cc3c(cc2OC)CCCN3C(=O)CN(C)C)nc2[nH]ccc12 | inactive | inactive
CC1=C(C(=O)Nc2ccc3[nH]ncc3c2)C(c2ccc(Cl)c(Cl)c2)CC(=O)N1 (configuration not stated) | 2.92 µM (active) | inactive
CCN1CCC(CC(=O)Nc2n[nH]c3nc(-c4cccs4)c(Br)cc23)CC1 | 26 µM (active) | inactive
CN1CCC(C(=O)Nc2n[nH]c3nc(-c4ccc(O)cc4)c(Br)cc23)CC1 | 36.8 µM (active) and 23.2 µM (active) | inactive
Cn1c(-c2nonc2N)nc2cnccc21 | inactive | inactive
Nc1nc(-c2ccc3c(c2)C(=Cc2cc(Br)c(O)c(Br)c2)C(=O)N3)cs1 | 1.46 µM (active) | inactive
O=C1Nc2ccc(-c3cccnc3)cc2C1=Cc1cc(Br)c(O)c(Br)c1 | 0.412 µM (active) | inactive
Cc1ccc(C(=O)NC(C)C)cc1-c1ccc(C(=O)NCC2CC2)cc1 | inactive | inactive
COc1cc(N2CCN(C(C)C)CC2)ccc1Nc1nc(Nc2cccc(F)c2C(=O)O)c2cc[nH]c2n1 | inactive | inactive
Nc1ncnc2occ(-c3ccc(NC(=O)Nc4cc(C(F)(F)F)ccc4F)cc3)c12 | 2.07 µM (active) and inactive | inactive

SMILES | Potency [1] | outcome [2]
FC(F)(F)c1ccc(-c2nn3ncccc3c2-c2ccnc(Nc3ccc4c(c3)OCCO4)n2)cc1 | 2.6 µM (active) | inactive
CS(=O)(=O)CCNCc1ccc(-c2ccc3ncnc(Nc4ccc(OCc5ccccc5)cc4)c3c2)o1 | 0.463 µM (active) | inactive
CN(C)c1ccc2[nH]c(O)c(C=Nc3ccc(S(N)(=O)=O)cc3)c2c1 | 4.63 µM (active) | inactive
Nc1ncc(-c2cccc(S(N)(=O)=O)c2)c2scc(-c3ccc(F)c(Cl)c3)c12 | 0.368 µM (active) | inactive
c1ccc(-c2nc3n(c2-c2ccc4c(c2)OCO4)CCC3)nc1 | inactive | inactive
COc1ccc(-c2nn3ncccc3c2-c2ccnc(Nc3cccc(C(F)(F)F)c3)n2)cc1 | 0.582 µM (active) | inactive
NCc1ccc(-n2c(-c3nonc3N)nc3cnccc32)cc1 | inactive | inactive
COC(=O)Nc1nc2ccc(Oc3ccc(NC(=O)Nc4cccc(Cl)c4)cc3)cc2[nH]1 | inactive | inactive
CCn1c(-c2nonc2N)nc2c(N3CCCC3)nccc21 | inactive | inactive
C#Cc1cccc(Nc2ncnc3ccc(OCCCCNCCS(C)(=O)=O)cc23)c1 | 7.33 µM (active) | inactive
CC(C)c1ccc(Nc2nccc(-c3cnn4ncccc34)n2)cc1 | 26 µM (active) | inactive
COC(=O)c1cncc(C=Cc2c(C)cc(O)cc2C)c1 | 1.3 µM (active) | inactive
NS(=O)(=O)c1ccc(Nc2cc(-c3ccc(O)c(F)c3)[nH]n2)cc1 | 5.82 µM (active) | inactive
CNC(=O)c1cncc(C=Cc2ccccc2C)c1 | – | inactive
COc1cccc(-n2ncc3c(NN=Cc4cccc(F)c4)ncnc32)c1 | – | inactive
COc1ccc2nc3c4nc5ccc(OC)cc5c4c4c(=O)[nH]c(=O)c4c3c2c1 | – | inactive
O=C(OC1CNC(C#Cc2cc3ncnc(Nc4ccc(Cc5ccccc5)cc4)c3s2)C1)N1CCOCC1 (configuration not stated) | 2.07 µM (active) | inactive
O=C(Nc1n[nH]c2cc(-c3ccc(F)cc3)ccc12)C1CC1 | – | inactive
